Hits are enriched below; roughly 14% of the tested compounds scored in any of these assays.
USP17 inh – inhibitors of human USP17 deubiquitinase; A8MUK1; purified USP17, Ub-rhodamine cleavage fluorescence, 3 h; inhibition, % at 50 µM; actives 6.5% (n = 47,000); AID 1645855
USP8 inh – blocks human USP8 ubiquitin-rhodamine cleavage; purified USP8, Ub-rhodamine cleavage fluorescence, 30 min; actives 4.2% (n = 47,000); AID 1645853; inhibition, % at 20 µM; P40818
USP28 block – human USP28 deubiquitinase inhibition. actives 3% (n = 47,000). Q96RU2. purified USP28, Ub-rhodamine cleavage fluorescence, 30 min. inhibition, % at 25 µM
USP10 block – human USP10 deubiquitinase inhibition; inhibition, % at 20 µM; purified USP10, Ub-rhodamine fluorescence, 60 min; Q14694; actives 1.1% (n = 47,000)
USP30 block – blocks human USP30 ubiquitin-rhodamine cleavage; purified USP30, Ub-rhodamine cleavage fluorescence; Q70CQ3; actives 5.3% (n = 47,000); inhibition, % at 25 µM
Starred values were filed as active, the others as inactive. No stated cut-off is given here; in the data, active means inhibition above about 30%; inactive means the rest.

SMILES	USP17 inh	USP8 inh	USP28 block	USP10 block	USP30 block
C=C(C)[C@H]1[C@H]2C(=O)O[C@@H]1C[C@]1(C)[C@@]2(O)[C@H]2O[C@H]2[C@]12CO2	-7.9	-1.6	-8.2	-1.2	16.3
O=C(O)c1cccc2nc3ccccc3nc12	38.8*	7.7	0.3	-0.7	-10.1
CO/C1=C\C(C)=C\[C@@H](C)[C@@H](O)[C@H](C)C/C(C)=C/C=C/[C@H](OC)[C@@H]([C@@H](C)[C@@H](O)[C@H](C)[C@@]2(O)C[C@@H](OC(=O)/C=C/C(=O)NC3=C(O)CCC3=O)[C@H](C)[C@@H](C(C)C)O2)OC1=O	39.8*	-7.1	19.0	24.9	-60.2
CCOc1ccc(C2SCC(=O)Nc3c2c(=O)[nH]n3C2CCCCCC2)cc1 (centres undefined)	3.2	15.2	-9.2	3.0	-0.9
COc1ccc(-c2nn(Cc3ccccc3)cc2C(=O)O)cc1OC	6.9	-3.6	4.7	0.1	10.2
Oc1ccc2ccccc2c1CN1CC=C(c2ccccc2)CC1	11.5	34.9*	-2.8	-0.3	-13.5
CC(C)[C@]12O[C@H]1[C@@H]1O[C@]13[C@]1(O[C@H]1CC1C4=C(CC[C@@]13C)C(=O)OC4)[C@@H]2O (some centres undefined)	-7.6	0.9	-9.4	3.6	0.4
CC1=CC2OC3C[C@@H](O)[C@](C)([C@@]2(CO)CC1)[C@@]31CO1 (some centres undefined)	10.7	0.0	4.9	-0.1	26.8
COc1cccc2c1NC(=O)C21CCN(C(=O)Nc2cccc3ccccc23)CC1	91.9*	97.4*	22.6	3.5	19.8
CCOc1ccc(C2SCC(=O)Nc3c2c(=O)[nH]n3C2CCCCC2)cc1 (centres undefined)	13.7	87.9*	11.9	10.1	35.3*
O=C1C=CC(O)C2C1CC13SSC4(CC5C(=O)C=CC(O)C5N4C1=O)C(=O)N23 (centres undefined)	-17.1	2.5	1.9	4.4	60.3*
Cc1nc(C(=O)NCc2cccc(F)c2)c(C)n1C1CCN(C)CC1	11.2	3.3	7.1	-0.1	24.2
CC1Oc2cc3c(-c4c(O)cc(O)c5c(O)c6c(cc45)OC(C)C(C)C6=O)c(O)cc(O)c3c(O)c2C(=O)C1C (centres undefined)	81.0*	59.1*	89.8*	67.8*	34.6*
O=C(NCC(F)(F)F)C1=NOC2(CCCNC2)C1 (centres undefined)	-17.4	-222.5	4.3	-0.9	11.0
O=C1NCC2(CCCN(Cc3ccncc3)C2)Oc2ccccc21 (centres undefined)	-60.3	-4.4	-66.0	-2.6	-191.9
C=C/C(=C/C(=O)C[C@H](C)C[C@@H](C)CC[C@H](O)[C@H](C)C(=O)CC(O)[C@H](C)[C@@H](C)OC(=O)C[C@@H](O)C1=C(C)C(=O)OC1=O)CC (some centres undefined)	87.5*	77.3*	90.0*	80.8*	54.0*
Cc1ccc(C2SCC(=O)Nc3c2c(=O)[nH]n3C2CCCCC2)cc1 (centres undefined)	21.8	88.3*	9.9	20.4	17.1
C[C@]12CCC=CC1=CC[C@@H]1[C@@H]2CC[C@]2(C)[C@@H](c3ccc(=O)oc3)CC[C@]12O	24.6	0.3	17.3	5.1	-26.6
CO[C@@H]1C[C@H]2C=C[C@H]3[C@H]4O[C@]2(/C(C)=C/[C@@H](C)[C@@H]([C@H](C)O)OC1=O)[C@@H]3[C@H](O)[C@@H](C)[C@H]4O	-10.3	0.0	-4.3	-1.1	9.4
O=C(NC1CC1)C1=NOC2(CCNCC2)C1	-29.5	-132.5	-14.2	-2.0	-22.3
CN1CC[C@@H]2[C@H]1CCCCN2C(=O)COc1ccc(F)cc1	-29.0	-50.0	-6.7	-4.3	-31.7
COCC(O)C1OC(=O)C(O)CC2C=CC3C4OC2(/C(C)=C\C1C)C3C(O)C(COC)C4OC(=O)c1ccc[nH]1 (centres undefined)	-0.4	2.6	8.9	3.9	38.1*
CN[C@H]1[C@@H]2[C@H]3CCN2C[C@@H]1O3	-3.0	-0.6	-5.9	0.5	-1.7
O=C(CN1CC=C(c2ccccc2)CC1)Nc1ccccc1Cl	-7.9	-5.2	-20.2	0.9	-0.3
CCN1CCC2(COCc3c(C)nc(-c4ccccc4)nc32)C1 (centres undefined)	-4.0	3.9	35.6*	0.0	14.0
SMILES	USP17 inh	USP8 inh	USP28 block	USP10 block	USP30 block
O=C1CSC(c2ccc3c(c2)OCO3)c2c(n(C3CCCCCC3)[nH]c2=O)N1 (centres undefined)	18.9	82.5*	13.0	23.9	33.0*
CN1CCCC[C@@H]2N(C(=O)Cn3ccc(=O)[nH]c3=O)CCC[C@@]21C	12.2	2.2	11.2	3.2	30.8*
NC(=O)CN1CCC2(CC1)OC(=O)N(Cc1ccccc1)c1ccccc12	-0.7	15.9	12.5	0.3	17.5
O=C1CSC(c2ccc3c(c2)OCO3)c2c(-c3ccccc3)nn(-c3ccccc3)c2N1 (centres undefined)	9.9	18.6	18.8	6.4	30.3*
COc1ccc(C2SCC(=O)Nc3c2c(=O)[nH]n3C2CCCCCC2)cc1 (centres undefined)	50.4*	25.2	-3.2	6.4	10.0
COc1cc2c(c3oc4cccc(O)c4c(=O)c13)C1C=COC1O2 (centres undefined)	53.7*	3.2	50.2*	4.2	19.6
COC1=C(C2=C(OC)C(=O)c3cc4c(c(O)c3C2=O)C(=O)OC(C)C4)C(=O)c2c(cc3c(c2O)C(=O)OC(C)C3)C1=O (centres undefined)	70.1*	-27.1	67.5*	-8.9	-41.5
c1cc(-c2nccc(CN3CCCC4(CCCCC4)C3)n2)ccn1	13.7	37.0*	7.3	0.0	24.1
C/C=C1/CN2CC[C@]34C(=C(C(=O)OC)[C@H]1C[C@H]23)Nc1c(O)cccc14	37.3*	86.5*	-35.1	-4.2	-98.6
O=C(Nc1ccccc1)N1CCC2(CC1)C(=O)Nc1c(Oc3ccccc3)cccc12	-27.1	5.0	24.1	7.7	1.8
COc1c2c(c(O)c3c1C(=O)c1c(cc(O)c(C)c1O)C3=O)-c1c(cc3c(c1O)C(=O)OC3O)CC2 (centres undefined)	94.4*	71.6*	88.0*	75.2*	59.3*
CO[C@H]1/C=C/C=C\C=C\C[C@H](OC(=O)[C@@H](C)NC(=O)C2CCCCC2)[C@H](C)[C@@H](O)/C(C)=C\CCc2cc(O)cc(c2O)NC(=O)C1	33.0*	-3.9	-6.7	-4.2	-36.0
Cc1[nH]c(=O)[nH]c(=O)c1CC(=O)N1CCCCC1CN1CCCCC1 (centres undefined)	1.5	5.8	-6.8	0.0	-9.6
CC1(C)CC(n2[nH]c(=O)c3c2NC(=O)CSC3c2ccc(OCc3ccccc3)cc2)CCO1 (centres undefined)	25.3	24.7	25.5	4.2	53.2*
CN1CC[C@@H]2[C@H](C1)CN2C(=O)NCc1ccccc1	12.0	12.2	11.3	-0.9	22.2
COc1ccc(C2SCC(=O)Nc3c2c(=O)[nH]n3C2CCCC2)cc1 (centres undefined)	-7.8	-1.7	-20.2	3.1	0.0

High-throughput results: PubChem, Buhrlage Lab, Dana-Farber Cancer Institute and Novartis Institutes for BioMedical Research (Cambridge, Mass)
